Test systems include NCI-H23 lung; NCI-H226 lung; NCI-H322M lung; HOP-62 NSCLC; HOP-92 NSCLC; NCI-H522 lung; A549/ATCC NSCLC; 786-0 renal; COLO 205 colon; DU-145 prostate; K-562 leukemia; MALME-3M melanoma; MDA-MB-231 breast; RXF 393 renal; SF-268 CNS; SF-295 CNS; SF-539 CNS; UACC-257 melanoma; M14 melanoma; NCI-H460 lung.
Experiment in all cases: NCI-60 one-dose screen, 48 h (100 = growth as untreated, 0 = no growth, -100 = all killed)
Holding throughout (settings): 10 µM unless noted

The panel holds about 83,000 compounds, 20% with a hit somewhere; the sample as a whole holds those more often.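 Percent growth is the endpoint: 0 to 100 indicates growth inhibition (40 means 60% inhibition), 0 means no net growth, and negative values indicate cell death.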 A number with no mark means an inactive call. Activity calls are given as the source filed them. The calls were made as follows: active = growth percent below 10; inactive = the rest.

As to `CCOC(=O)C/C(=N\Nc1cc(=O)[nH]c2ccc(Cl)cc12)C(=O)OCC`, the growth is 95.3% with NCI-H23 lung; 98.2% in the assay on NCI-H226 lung; 91.3% with NCI-H322M lung; 101% in the assay on HOP-62 NSCLC; 87.5% in the assay on HOP-92 NSCLC; 105% with NCI-H522 lung. Moreover, the growth was 100% in the assay on A549/ATCC NSCLC; 106% with 786-0 renal; 121% in the assay with COLO 205 colon; 106% in the assay on DU-145 prostate; 43.9% in the assay on K-562 leukemia; 95.8% with MALME-3M melanoma. The growth with MDA-MB-231 breast was 98.8%; in the assay on RXF 393 renal, 110%; in the assay with SF-268 CNS, 98.6%; with SF-295 CNS, 103%; with SF-539 CNS, 98.8%; with UACC-257 melanoma it was 105%. Further, in the assay on M14 melanoma, the growth was 95.5%.

Consider `O=[N+]([O-])/C(=C\c1ccco1)c1ccccc1Cl`, for which the growth in the assay with NCI-H23 lung is 92.3%; in the assay on NCI-H226 lung it was 90.3%; with NCI-H322M lung, 80.2%; in the assay on HOP-62 NSCLC, 76.2%; in the assay with NCI-H522 lung it was 23.2%; with A549/ATCC NSCLC it was 62.3%. In addition, the growth with 786-0 renal was 9.35% (active); in the assay on COLO 205 colon, 82.8%; in the assay on DU-145 prostate, 86.1%; in the assay on K-562 leukemia, 67.9%; with MALME-3M melanoma, 80.6%; in the assay with MDA-MB-231 breast, 87.9%. For the same molecule, the growth in the assay with RXF 393 renal was 67.1%; in the assay on SF-268 CNS it was 87%; in the assay on SF-295 CNS, 102%; with SF-539 CNS, 91.7%; with UACC-257 melanoma it was 66.7%; in the assay with M14 melanoma, 66.2%.

On to `O=C(Nc1ccccc1O)c1ccccc1Nc1ccnc(C(F)(F)F)c1`, for which the growth is 94.5% in the assay with NCI-H23 lung; 70.4% in the assay with NCI-H226 lung; 114% with NCI-H322M lung; 99.5% with HOP-62 NSCLC; 88% in the assay on HOP-92 NSCLC; 83.9% in the assay with NCI-H522 lung. For the same molecule, the growth is 114% with A549/ATCC NSCLC; 104% in the assay on 786-0 renal; 148% in the assay with COLO 205 colon; 104% with DU-145 prostate; 86.2% with K-562 leukemia; 112% with MALME-3M melanoma. Further, the growth in the assay on MDA-MB-231 breast is 82.5%; with RXF 393 renal it was 108%; in the assay with SF-268 CNS it was 113%; in the assay on SF-295 CNS, 107%; in the assay with SF-539 CNS, 89.1%; in the assay with UACC-257 melanoma, 106%. Further, the growth in the assay on M14 melanoma was 98.6%.

As to `Cc1ccc(C)c(-n2c(-c3ccc(Br)cc3)csc2=NC(=O)c2ccccc2F)c1`, the growth in the assay with NCI-H23 lung is 54.7%; in the assay on NCI-H226 lung, 82.5%; in the assay with NCI-H322M lung it was 92.8%; with HOP-62 NSCLC it was 95.8%; with NCI-H522 lung it was 168%; with A549/ATCC NSCLC, 71.4%. The growth with 786-0 renal was 71.1%; in the assay with COLO 205 colon, 92.9%; with DU-145 prostate, 102%; with K-562 leukemia, 23.9%; with MALME-3M melanoma, 73.9%; in the assay with MDA-MB-231 breast it was 84.1%. For the same molecule, the growth with RXF 393 renal was 81.8%; in the assay on SF-268 CNS it was 99.6%; in the assay with SF-295 CNS, 73%; with SF-539 CNS, 89%; in the assay with UACC-257 melanoma, 57%; with M14 melanoma it was 81.3%.

For `CNC(=O)c1cc(Oc2ccc3nc(NC(=O)Nc4ccc(Cl)c(Cl)c4)sc3c2)ccn1`, the growth with NCI-H23 lung is 28.9%; with NCI-H226 lung, 23.1%; in the assay on NCI-H322M lung, 63.7%; in the assay with HOP-62 NSCLC it was 14.7%; with NCI-H460 lung, 30.8%; in the assay on NCI-H522 lung, 48.4%. Also, the growth in the assay with A549/ATCC NSCLC is 10.9%; in the assay with 786-0 renal, 40.5%; in the assay with COLO 205 colon, 80.8%; in the assay with DU-145 prostate, 35.3%; in the assay on K-562 leukemia, 62.5%; with MALME-3M melanoma, -5.7% (active). Further, the growth in the assay with MDA-MB-231 breast was 39.5%; in the assay on RXF 393 renal, 88.6%; in the assay with SF-268 CNS, 11.9%; with SF-295 CNS it was -0.659% (active); with SF-539 CNS, 22.5%; in the assay with UACC-257 melanoma, 74.7%. In addition, the growth in the assay with M14 melanoma is 1.23% (active).

On to `C=C1C(=O)O[C@H]2[C@H]1CC/C(COC(=O)c1cc3cc(F)ccc3[nH]1)=C\CC[C@@]1(C)O[C@@H]21`, for which the growth in the assay with NCI-H23 lung is -66.4% (active); in the assay on NCI-H226 lung it was -41.3% (active); in the assay with NCI-H322M lung, -35.7% (active); with HOP-62 NSCLC it was -50.8% (active); with NCI-H460 lung it was -59.2% (active); with NCI-H522 lung, -68.9% (active). The growth with A549/ATCC NSCLC was -61.9% (active); in the assay on 786-0 renal it was -89.6% (active); in the assay with COLO 205 colon, -68.7% (active); in the assay with DU-145 prostate it was -93.1% (active); in the assay with K-562 leukemia, 0.0225% (active); with MALME-3M melanoma, -76.4% (active). For the same molecule, the growth was -70.1% (active) in the assay with MDA-MB-231 breast; -84.4% (active) with RXF 393 renal; -71.2% (active) with SF-268 CNS; 33% in the assay on SF-295 CNS; -87% (active) in the assay with SF-539 CNS; -79.5% (active) with UACC-257 melanoma. The growth in the assay on M14 melanoma was -75.9% (active).

On to `O=C(N=Nc1c(O)[nH]c2ccccc12)Nc1ccc(Cl)cc1`, for which the growth in the assay on NCI-H23 lung is 93%; in the assay with NCI-H226 lung, 95.5%; with NCI-H322M lung, 75.3%; in the assay on HOP-62 NSCLC it was 98.6%; with HOP-92 NSCLC it was 80%; with A549/ATCC NSCLC, 92.5%. For the same molecule, the growth with 786-0 renal was 97.8%; in the assay on COLO 205 colon, 99.5%; in the assay with DU-145 prostate, 108%; in the assay with K-562 leukemia, 81.5%; with MALME-3M melanoma it was 96.3%; with MDA-MB-231 breast, 102%. In addition, the growth is 96.3% in the assay on RXF 393 renal; 101% with SF-268 CNS; 101% in the assay on SF-295 CNS; 83.8% in the assay on SF-539 CNS; 95.8% with UACC-257 melanoma; 95.3% in the assay on M14 melanoma.

As for `CCN1C(=O)N(CC)C2C1NN=C1SCC(=O)N12` (centres undefined), the growth in the assay on NCI-H23 lung was 96.1%; with NCI-H226 lung it was 91.6%; with NCI-H322M lung it was 103%; in the assay on HOP-62 NSCLC, 100%; in the assay on HOP-92 NSCLC, 114%; with NCI-H522 lung it was 77.5%. Besides, the growth with A549/ATCC NSCLC was 102%; with 786-0 renal, 95.8%; in the assay on COLO 205 colon, 44.7%; in the assay on DU-145 prostate, 101%; with K-562 leukemia, 47.9%; in the assay on MALME-3M melanoma, 77%. Moreover, the growth with MDA-MB-231 breast was 59.4%; in the assay on RXF 393 renal, 107%; in the assay on SF-268 CNS, 98.6%; in the assay with SF-295 CNS, 100%; in the assay on SF-539 CNS it was 92.9%; in the assay with UACC-257 melanoma it was 22.2%. In the assay with M14 melanoma, the growth is 85%.

(Values after PubChem BioAssay (NCI).)
